Data published in PubChem BioAssay (NCATS).
Inconclusive results are not listed. Values without a mark were called inactive. Active and inactive are the calls of the source. Calls come from the whole dose curve; as a rule, active = well fitted cell-killing curve with a large enough effect; inconclusive = small, poorly fitted or top-dose-only effect, or effect the other way; inactive = no such curve, though single readings can be large or run the other way.

test: Viability qHTS for spleen associated tyrosine kinase inhibitor (SYKi) naive MV4-11 cells (AID 1963823); conditions: MV4-11 AML viability, CellTiter-Glo luminescence, 72 h; series mostly up to 45 µM; viability (% of control): at the top concentration; note: nearly all actives have a fitted effect of over 40% in size
Summary of the method: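 qHTS, SYK inhibitor-naive MV4-11; 500 cells/well; 72 hr compound exposure, 37 C; CellTiter-Glo added, 10 min RT; luminescence read.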
Potency is the fitted concentration of half-maximal effect.

Going from `C[C@@H]1N[C@H]2N(C1=O)c1ccccc1[C@@]2(O)C[C@@H]1C(=O)N[C@@H](C)c2nc3ccccc3c(=O)n21` to `CCC(C)C(C(=O)O)N1Cc2c(OCC=C(C)C)c(C)c(OC)c(C(=O)O)c2C1=O` (stereo not given), the “viability (% of control)” value rises from 49% [at 17.3 µM] to 88.6% [at 17.3 µM].

Going from `Cc1nc2ccccc2c(-c2ccc3c4c(ccnc24)CCO3)c1[C@H](OC(C)(C)C)C(=O)O` to `COC(=O)Cn1nc(-c2cccc(OC)c2)c2ccccc21`, the “viability (% of control)” value rises from 60.9% to 85.2%.

For `Cc1cn2cc(CC(=O)N3CCC4(CC3)CN(Cc3ccc(-n5nccn5)cc3Cl)C4)nc2s1`, the Potency was 16.4 µM (active).
